Inconclusive results are not listed. Active and inactive are the calls of the source. The call rests on the fitted dose curve; in most records, active means well fitted inhibition curve with a large enough effect; inconclusive means small, poorly fitted or top-dose-only effect; inactive means flat fitted curve, though single readings scatter.
Each compound was assayed against Calcium and integrin-binding protein 1 (Homo sapiens) (UniProt Q99828) (assay: Primary qHTS for Identification of Calcium Integrin Binding Protein 1 (CIB1) Competitor (AID 1508620;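 further: GST tagged CIB1 binding a fluorescein labelled alphaIIb integrin peptide tracer; top concentration of the series differs between compounds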)). Details: CIB1-GST / FITC-alphaIIb peptide fluorescence polarization; series mostly up to 114 µM; activity change, negative = inhibition: at the top concentration.
Sequence of Calcium and integrin-binding protein 1 (Homo sapiens) (Q99828 whole entry, looked up): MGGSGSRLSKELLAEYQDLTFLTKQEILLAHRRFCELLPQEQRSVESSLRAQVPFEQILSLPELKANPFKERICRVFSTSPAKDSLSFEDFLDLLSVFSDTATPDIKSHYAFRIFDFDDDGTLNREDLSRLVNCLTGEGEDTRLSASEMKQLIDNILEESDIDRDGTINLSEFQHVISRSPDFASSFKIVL
Method in brief: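 Fluorescence polarization competition: CIB1-GST (1 uM final) preincubated with compound 15 min at room temperature, then FITC-labeled alphaIIb peptide (100 nM final) added for another 15 min. Polarization read at Ex 480/Em 540.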
In the case of Cc1cnc(-c2ccccc2C(C)C)nc1NCc1ccc(-n2ccnn2)cc1, the “activity change, negative = inhibition” value is reported as -7.66% (inactive).
CO[C@@H]1[C@H](O)CCC2(CO2)[C@H]1[C@@]1(C)O[C@@H]1CC=C(C)C (some centres undefined) was tested, and the “activity change, negative = inhibition” value was 5.72% (inactive).
With COC(=O)C[C@H]1C(C)(C)[C@H](OC(=O)c2ccccc2)C2CC3=C4CC(=O)O[C@@H](c5ccoc5)[C@]4(C)CCC3[C@@]1(C)C2=O (some centres undefined) the “activity change, negative = inhibition” value was 1.02% [at 57.7 µM] (inactive).
For C=C1/C(=C/C=C2\CCC[C@]3(C)[C@@H]([C@H](C)/C=C/[C@H](O)C4CC4)CC[C@@H]23)C[C@@H](O)C[C@@H]1O, the “activity change, negative = inhibition” value was 0.681% (inactive).
On the % scale 0 is the no-effect control and ±100 the full control effect.
